Source: PubChem BioAssay
Gal4-VP16 FLuc: counter-screen for ROR gamma inhibitors: Gal4-VP16 reporter. Drosophila S2 Gal4-VP16 UAS-luciferase, luminescence, 20 h. Potency, µM (titrated, usually from 53.6 µM), without a hit: at the highest dose activity, negative = inhibition, most hits filed as inhibitors. actives 3.5% (n = 310,000). AID 2546;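 further: Gal4-VP16 expression switched on by copper sulfate through the metallothionein promoter; nearly all actives have a fitted effect of over 50% in size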
12-LOX inh: inhibitors of human 12S-lipoxygenase ALOX12; purified 12hLO, xylenol orange hydroperoxide absorbance; Potency, µM (doses to about 108 µM), without a hit: at the highest dose activity change, negative = inhibition, most hits filed as inhibitors; actives 1.1% (n = 580,000); AID 1671190; P18054
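Hydroperoxide product was detected by ferrous iron/xylenol orange as the 573 to 405 nm absorbance ratio. Arachidonic acid at 40 uM (final) was turned over for 30 min at room temperature by 150 nM human 12hLO, pH 7.0 Hepes buffer, after 15 min compound preincubation.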
ELG1 DNA repair: inhibitors of ELG1-dependent DNA repair in HEK293T cells | HEK293T ELG1-luciferase reporter, luminescence, 16 h; DNA damage induced by 5-fluorouridine | Potency, µM (titrated, usually from 46.1 µM), without a hit: at the top dose activity change, negative = inhibition, most hits filed as inhibitors | actives 2.3% (n = 330,000); further: nearly all actives have a fitted effect of over 55% in size
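Overnight (16 hr) co-exposure of 2,000 cells/well to 5-fluorouridine and compound at 37 °C preceded detection. Luciferase was quantified via ONE-Glo luminescence; loss of signal denotes inhibition.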
RORg inh: inhibitors of mouse ROR gamma transcriptional activity | P51450 | Drosophila S2 Gal4-RORgamma UAS-luciferase reporter, 20 h | Potency, µM (highest dose often 53.6 µM), inactives show at the highest dose activity change, negative = inhibition, usual class: inhibitors | actives 5.4% (n = 310,000) | AID 2551; further: nearly all actives have a fitted effect of over 60% in size
Target sequence (P51450 whole entry, looked up, the tested form may be a part): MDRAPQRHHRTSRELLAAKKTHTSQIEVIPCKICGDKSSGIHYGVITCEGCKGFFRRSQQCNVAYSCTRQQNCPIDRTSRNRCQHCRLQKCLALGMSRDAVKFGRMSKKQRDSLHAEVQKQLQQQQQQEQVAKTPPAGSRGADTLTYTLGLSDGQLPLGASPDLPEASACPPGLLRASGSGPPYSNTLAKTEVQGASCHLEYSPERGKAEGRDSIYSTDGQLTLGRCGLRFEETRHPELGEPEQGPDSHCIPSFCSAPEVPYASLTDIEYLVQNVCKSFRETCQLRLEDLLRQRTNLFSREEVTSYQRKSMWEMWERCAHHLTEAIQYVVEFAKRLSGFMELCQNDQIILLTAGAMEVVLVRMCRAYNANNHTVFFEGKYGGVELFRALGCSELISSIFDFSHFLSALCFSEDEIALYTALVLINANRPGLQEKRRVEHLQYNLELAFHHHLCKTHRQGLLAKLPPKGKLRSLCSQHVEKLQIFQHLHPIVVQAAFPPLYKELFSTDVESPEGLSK
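Schneider cells (Drosophila), stable Gal4 DBD–ROR gamma + UAS-luc; 1 hr cmpd preincubation; Cu2+ induction 700 uM final; 20 hr ambient; luminescence.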
DT40 TDP1 CPT: growth inhibition of DT40 Tdp1-/-;hTDP1 cells with camptothecin (screen for TDP1 inhibitors). actives 12% (n = 420,000). chicken DT40 Tdp1-/-;hTDP1 cells + 20 nM CPT, ATP luminescence, 48 h. Potency, µM (top dose mostly 46.2 µM), without a hit: at the highest dose activity change, negative = growth inhibition, usual class: inhibitors; further: nearly all actives have a fitted effect of over 55% in size
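Chicken DT40 Tdp1-/- cells stably complemented with human TDP1 were seeded at 400 cells/well in medium containing 20 nM camptothecin, exposed to pin-transferred compounds, and grown at 37 °C for at least 48 hr. Viability was read as ATP luminescence.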
TDP1 cell noCPT: qHTS for Inhibitors of human tyrosyl-DNA phosphodiesterase 1 (TDP1): qHTS in cells in absence of CPT; DT40 Tdp1-/- hTDP1 cells, no CPT, ATP luminescence, 48 h; Potency, µM (titrated, usually from 46.2 µM), for the others: at the top dose activity change, negative = growth inhibition, usual class: inhibitors; actives 15% (n = 420,000); AID 686978, 2013; further: nearly all actives have a fitted effect of over 55% in size
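Chicken DT40 Tdp1-/- cells complemented with human TDP1, screened without camptothecin (DMSO vehicle only), 400 cells/well. Compounds pin-transferred, cells incubated at 37 °C for at least 48 hr. Growth read as ATP-dependent luminescence (CellTiter-Glo, 30 min at RT).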
* = called active by the depositor; ? = inconclusive; . = not tested or not shown; [ ] = dose if it differs, or a comment. Hits are enriched below; roughly 15% of the tested compounds scored in any of these assays. The call rests on the fitted dose curve; in most records, active means well fitted curve in the direction sought with a large enough effect; inconclusive means small, poorly fitted or top-dose-only effect, or another doubt; inactive means no such curve, though single readings can be large; an effect the other way counts as inactive or inconclusive. On the % scale 0 is the no-effect control and ±100 the full control effect; potency means the concentration at half of the fitted maximal effect.

SMILES | Gal4-VP16 FLuc | 12-LOX inh | ELG1 DNA repair | RORg inh | DT40 TDP1 CPT | TDP1 cell noCPT
COC(=O)c1cc(NC(=O)c2ccccc2OC(F)F)c(F)cc1F | . | 5% | . | . | . | .
Cn1nc(CC(=O)NCc2cccc3ccccc23)c2ccccc2c1=O | 8% | -2% | ? | -12% | 7.3µM* | 9.2µM*
CCC(C(=O)Nc1ccccc1C(=O)OC)n1c(C)c2cnn(-c3ccccc3)c(=O)c2c1C (stereo not drawn) | . | -12% | . | . | 26µM* | ?
COc1cc(OC)c(NC(=O)CCn2ccn3nc4c(c3c2=O)CCCC4)cc1Cl | . | 51% | . | . | . | .
Oc1cccc2ccc(/C=C/c3c(F)cccc3Cl)nc12 | ? | -22% | ? | 3.2µM* | ? | ?
Cc1ccc(-c2nnc3c4ccccc4c(C)nn23)cc1S(=O)(=O)N1CCN(C)CC1 | . | -17% | . | . | ? | -28%
Cn1c(=O)c(-[n+]2ccccc2)c([O-])c2ccccc21 | 8% | 1% | 13% | -1% | -19% | 5%
Cc1cnc(CNc2ncncc2-c2c(C)noc2C)cn1 | 0% | -18% | . | 14% | 3.7µM* | 2.6µM*
COC(=O)N1CCC2(CCN(Cc3cc(C(F)(F)F)cc(C(F)(F)F)c3)CC2)CC1 | 4% | 15%[57.4 µM] | . | 6% | ? | 15µM*
O=C1NCc2ccccc2CC12CCCN(Cc1ccccc1Cl)C2 (stereo not drawn) | . | 2%[6.33 µM] | . | . | . | .
COc1ccc(CNC(=O)[C@H](C)N2C(=O)N3CCc4c([nH]c5ccccc45)[C@@]3(C)C2=O)cc1OC | -20% | 8% | ? | -12% | 2.6µM* | 4.1µM*
COc1ccc(S(=O)(=O)N2CCOC23CCN(S(=O)(=O)c2cccs2)CC3)cc1 | . | -6% | -10% | . | 13µM* | 16µM*
Cc1cc(C)n(CC(=O)N2CCCC(N3CCN(c4cccc(C(F)(F)F)c4)CC3)C2)n1 (stereo not drawn) | -4% | 10% | -9% | 11% | ? | ?
Cn1ncc2c(NNC(=O)c3ccccc3Cl)ncnc21 | ? | 23% | 22% | 1µM* | 1% | -1%
O=C(c1ccccc1)C(c1ccccc1)c1ccccc1 | . | 18% | 27% | . | 3% | -25%
O=C1CC(N2CCSCC2)C(=O)N1c1cccc(Cl)c1 (stereo not drawn) | -8%[10 µM] | -14% | 7% | 20% | -2% | 21%
O=C(Cn1nc(-c2nn(CC(=O)c3ccccc3)c3[n+]2CCCCC3)[n+]2c1CCCCC2)c1ccccc1 | -9% | 111% | 9% | 0% | 13% | -11%
CC(=O)N1c2ccc(S(=O)(=O)NCCC(=O)NCc3ccc(F)cc3)cc2CC1C (stereo not drawn) | -5% | 3% | ? | 43% | ? | ?
CCOC(=O)c1c(NC(=O)CC)sc2c1CCN(Cc1ccccc1)C2 | -3% | 19% | -4% | -9% | ? | ?
CC(CNC(=O)c1sc2ncccc2c1-n1cccc1)c1ccccc1 (stereo not drawn) | . | 4% | . | . | ? | 26µM*
COc1ccc(Nc2cc(C(=O)NCc3cccnc3)c3c(c2)ncn3C)cc1 | . | 12%[176 µM] | . | . | . | .
CCOC(=O)C1(Cc2cccc(Cl)c2)CCCN(C(=O)c2ccc(C)nc2)C1 (stereo not drawn) | 5% | -6% | 3% | 43% | ? | ?
Cc1ccccc1Cc1nc(-c2nnn3c2COC(c2ccc(Cl)cc2)C3)no1 (stereo not drawn) | . | 23% | . | . | . | .
CC1CCN(S(=O)(=O)c2cccc(-c3nnc(-c4cccnc4)o3)c2)CC1 | 8% | 0% | -19% | -24% | -92% | -97%
Cc1ccc(-n2c(=O)c3c(cc(C)n3C)n(CC(=O)Nc3ccccc3F)c2=O)cc1 | . | -2% | . | . | . | .
SMILES | Gal4-VP16 FLuc | 12-LOX inh | ELG1 DNA repair | RORg inh | DT40 TDP1 CPT | TDP1 cell noCPT
COc1ccc([N+](=O)[O-])cc1Nc1c2ccccc2nc2ccccc12 | ? | -86% | -27% | ? | 2.6µM* | 2.6µM*
Cc1ccc(Cn2cc(/C=C(\C#N)C(N)=O)c3ccccc32)cc1 | . | -17% | . | . | . | .
Cc1ccc(O)c(NC(=S)NC(=O)Cc2ccc(Cl)cc2)c1 | 11µM* | 7% | 0% | 13µM* | ? | ?
COc1ccc(C(=O)Nc2ccc3[nH]c(-c4cccc(OC)c4)cc(=O)c3c2)cc1 | -14% | ? | 2% | 1% | 1µM* | 0.65µM*
CCNC(=S)N(CCc1ccccc1C)Cc1cc2cc(OC)c(OC)cc2[nH]c1=O | -14% | ? | 9.2µM* | 36% | -18% | 3%
N=C1/C(=C\c2ccc(-c3cc(Cl)cc(Cl)c3)o2)C(=O)N=C2SC=C(c3ccccc3)N12 | -12% | ? | 1% | 22% | ? | ?
NCc1ccc(-c2ccc(F)cc2)cc1 | . | 7%[12.5 µM] | . | . | . | .
CCc1ccc(NC(=S)N2CCC(NC(=O)c3ccccc3OC)CC2)cc1 | -8% | ? | -11% | 10µM* | -4% | ?
CC1(C)CC(=O)C(N=Nc2ccc3ncsc3c2)=C(O)C1 | -11% | ? | . | -18% | -28% | -18%
CCOc1ccccc1-c1cc(-c2n[nH]c(=S)n2CC)c2ccccc2n1 | -16% | -29% | ? | 5.6µM* | ? | 18µM*
C=C1CCC[C@]2(C)C[C@H]3OC(=O)C(CN4CCCCC4CO)[C@H]3CC12 (stereo partly drawn) | ? | 0% | 10% | ? | 4.6µM* | 12µM*
CN1CC(=O)N(C2CCCNCC2)Cc2c(NC3CCC3)ncnc21 (stereo not drawn) | . | -10%[6.33 µM] | . | . | . | .
